Results on 25 molecules are retold here after PubChem BioAssay.

Each structure is given as a SMILES string. Measured potencies and affinities stand elsewhere. Activity calls are given as the source filed them. The rule behind the calls is not given here.

The nature of this assay: OVCAR8 cell viability loss – plate reader, dry powder samples, PAX8 project, dose response (AID 743197). The settings on record: series mostly up to 35 µM.
Consider `C[C@@H]1CCCCO[C@H](CN(C)C(=O)Nc2ccc(C(F)(F)F)cc2)[C@H](C)CN([C@@H](C)CO)C(=O)c2cc(NS(=O)(=O)c3ccc(Cl)cc3)ccc2O1`, for which the outcome was inactive.
The entry for `C[C@H](O)C#Cc1cnc2c(c1)C(=O)N([C@H](C)CO)C[C@H](C)[C@H](CN(C)Cc1ccc(-c3ccccc3)cc1)O2` is “inactive”.
The entry for `Cc1ccc(S(=O)(=O)N(C)C[C@@H]2Oc3cc(C#Cc4ccncc4)ccc3S(=O)(=O)N([C@@H](C)CO)C[C@H]2C)cc1` is “inactive”; for `O=C(C[C@@H]1C[C@H]2c3cc(NC(=O)C4CCOCC4)ccc3O[C@H]2[C@H](CO)O1)NCc1ccc(Oc2ccccc2)cc1` it is “inactive”.
The value for `C[C@@H]1CCCCO[C@@H](CN(C)Cc2ccc(C(F)(F)F)cc2)[C@H](C)CN([C@H](C)CO)C(=O)c2cc(NS(=O)(=O)c3ccc(Cl)cc3)ccc2O1` was “inactive”.
For the molecule `Cc1ccc(S(=O)(=O)N(C)C[C@H]2OCCCC[C@@H](C)Oc3ccc(NS(=O)(=O)c4ccc(F)cc4)cc3C(=O)N([C@@H](C)CO)C[C@H]2C)cc1`, the result was inactive.
The entry for `C[C@@H]1CCCCO[C@H](CN(C)C(=O)Cc2ccccc2)[C@H](C)CN([C@@H](C)CO)C(=O)c2cc(NC(=O)Nc3ccc(C(F)(F)F)cc3)ccc2O1` is “inactive”; for `Cc1ccc(S(=O)(=O)Nc2ccc3c(c2)C(=O)N([C@H](C)CO)C[C@H](C)[C@H](CN(C)C(=O)c2ccccc2)OCCCC[C@H](C)O3)cc1` it is “inactive”; for `COc1ccc(S(=O)(=O)Nc2ccc3c(c2)CC(=O)N([C@H](C)CO)C[C@H](C)[C@@H](CN(C)Cc2ccc(-c4ccccc4)cc2)O3)cc1` it is “inactive”.
For the molecule `C[C@@H]1CCCCO[C@H](CN(C)S(=O)(=O)c2ccc(Cl)cc2)[C@@H](C)CN([C@@H](C)CO)C(=O)c2cc(NC(=O)CCC(F)(F)F)ccc2O1`, the outcome was inactive.
Consider `Cc1ccc(S(=O)(=O)Nc2ccc3c(c2)C(=O)N([C@@H](C)CO)C[C@@H](C)[C@H](CN(C)Cc2ccc(Cl)c(Cl)c2)OCCCC[C@@H](C)O3)cc1`, for which the call was inactive.
Take `CN1c2ccc(-c3ccc(C#N)cc3)cc2[C@@H]2[C@@H](CCN2C(=O)NC2CCCCC2)[C@@H]1CO`: the molecule was classed as inactive.
The value for `C[C@H]1CCCCO[C@H](CN(C)C(=O)Nc2ccc(C(F)(F)F)cc2)[C@@H](C)CN([C@@H](C)CO)C(=O)c2cc(NC(=O)c3ccncc3)ccc2O1` was “inactive”; that for `COc1ccccc1S(=O)(=O)N(C)C[C@@H]1Oc2cc(C#CCC3CCCC3)ccc2S(=O)(=O)N([C@@H](C)CO)C[C@@H]1C` was “inactive”; that for `C[C@@H]1CN([C@H](C)CO)C(=O)c2cc(NC(=O)Nc3ccc(F)cc3)ccc2O[C@@H](C)CCCCO[C@H]1CN(C)C(=O)Nc1ccc(F)cc1` was “inactive”.
The value for `Cc1ccc(S(=O)(=O)N(C)C[C@H]2Oc3ccc(NC(=O)Nc4ccc(C(F)(F)F)cc4)cc3CC(=O)N([C@H](C)CO)C[C@@H]2C)cc1` was “inactive”; that for `CCCN(C)C[C@H]1OCCCC[C@@H](C)Oc2ccc(NC(=O)c3ccccc3)cc2C(=O)N([C@H](C)CO)C[C@H]1C` was “inactive”.
The entry for `C[C@@H]1CN([C@H](C)CO)S(=O)(=O)c2ccc(C#Cc3ccncc3)cc2O[C@H]1CN(C)C(=O)Nc1ccc2c(c1)OCO2` is “inactive”.
On to `C[C@@H]1CN([C@H](C)CO)C(=O)c2cc(NC(=O)Nc3ccc(C(F)(F)F)cc3)ccc2O[C@@H](C)CCCCO[C@H]1CN(C)Cc1ccc(Cl)c(Cl)c1`, for which the result was inactive.
As for `C[C@H](CO)N1C[C@H](C)[C@H](CN(C)C(=O)NC2CCCCC2)OCCCC[C@H](C)Oc2ccc(NC(=O)Nc3ccc(C(F)(F)F)cc3)cc2C1=O`, the call was inactive.
As to `C[C@@H]1CN([C@H](C)CO)C(=O)Cc2cc(NC(=O)Nc3ccc(F)cc3)ccc2O[C@@H]1CN(C)Cc1ccc(Cl)c(Cl)c1`, the molecule was classed as inactive.
The entry for `C[C@@H]1CN([C@@H](C)CO)C(=O)c2ccccc2-c2ccccc2CO[C@H]1CN(C)Cc1ccccc1C(F)(F)F` is “inactive”.
`Cc1ccc(S(=O)(=O)Nc2ccc3c(c2)C(=O)N([C@@H](C)CO)C[C@H](C)[C@@H](CN(C)C(=O)Nc2ccc(C(F)(F)F)cc2)OCCCC[C@H](C)O3)cc1`: the molecule was called inactive.
The entry for `Cc1ccc(S(=O)(=O)N(C)C[C@@H]2Oc3c(NC(=O)c4ccc(-c5nccs5)cc4)cccc3C(=O)N([C@@H](C)CO)C[C@@H]2C)cc1` is “inactive”; for `C[C@@H]1CN([C@H](C)CO)C(=O)Cc2cc(NC(=O)Cc3ccccc3)ccc2O[C@@H]1CN(C)Cc1ccc(C(F)(F)F)cc1` it is “inactive”.
